Measured values as given in PubChem BioAssay (NCATS).
Inconclusive results are not listed. The source made the active and inactive calls. Calls follow the shape of the dose curve; as a rule, active = well fitted curve in the direction sought with a large enough effect; inconclusive = small, poorly fitted or top-dose-only effect, or another doubt; inactive = no such curve, though single readings can be large; an effect the other way counts as inactive or inconclusive.

Columns and labels:
TAB109 = experiment: qHTS profiling for inhibitors of Plasmodium falciparum proliferation (AID 504749);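 also: 0% = DMSO vehicle and full inhibition = artemisinin control; nearly all actives have a fitted effect of over 60% in size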; details: P. falciparum in erythrocytes, SYBR Green DNA, 72 h; series mostly up to 28.7 µM
In short: (§1)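 SYBR Green fluorescence (ex 485 nm, em 535 nm) reports parasite DNA after 72 h compound exposure of infected red cells at 0.3% parasitemia, 2.5% hematocrit; signal normalized to 0.29 uM artemisinin and vehicle wells.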

TAB113 = experiment: as above; details: P. falciparum in erythrocytes, SYBR Green DNA, 72 h; series mostly up to 28.7 µM
In short: as §1

TAB165 = experiment: as above; details: P. falciparum in erythrocytes, SYBR Green DNA, 72 h; series mostly up to 28.7 µM
In short: as §1

W2 = experiment: as above; details: P. falciparum in erythrocytes, SYBR Green DNA, 72 h; series mostly up to 28.7 µM
In short: as §1

CRL-7250 = normal cell line; experiment: Cytotoxic Profiling of Annotated Libraries Using Quantitative High-Throughput Screening (AID 1296008); details: Five cell lines viability, CellTiter-Glo ATP luminescence, 48-72 h; max response: stronger effect = lower value; also: nearly all actives have a fitted effect of over 60% in size; as to max response: % is scaled to controls: 0 for no effect and ±100 for the full control effect
In short: (§2)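 Cells exposed to compounds for 48 or 72 hr at 37 degrees Celsius. Viability read as ATP-coupled luminescence with CellTiter-Glo after 10 min at room temperature.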

HEK293 = experiment: as above; details: Five cell lines viability, CellTiter-Glo ATP luminescence, 48-72 h; max response: stronger effect = lower value
In short: as §2

HaCat [1] = experiment: as above; details: Five cell lines viability, CellTiter-Glo ATP luminescence, 48-72 h; max response: stronger effect = lower value
In short: as §2

KB-3-1 = experiment: as above; details: Five cell lines viability, CellTiter-Glo ATP luminescence, 48-72 h; max response: stronger effect = lower value
In short: as §2

NIH3T3 [2] = experiment: as above; details: Five cell lines viability, CellTiter-Glo ATP luminescence, 48-72 h; max response: stronger effect = lower value
In short: as §2

HACAT [3] = experiment: qHTS assay to identify novel small-molecules to repurpose for Merkel cell carcinoma treatment (AID 1296009); details: MCC and control cell lines, CellTiter-Glo viability, 72 h; at 44.8 µM (top of the series) unless noted; also: nearly all actives have a fitted effect of over 60% in size
In short: (§3)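 CellTiter-Glo luminescence after 72 hr compound exposure at 37 degree celsius gave cell viability. Libraries NPC and MIPE were run as 8- and 11-point dose responses; RLUs normalized to DMSO (negative) and no-cell (cytotoxicity) controls.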

MCC-13 = experiment: as above; details: MCC and control cell lines, CellTiter-Glo viability, 72 h; series mostly up to 46 µM
In short: as §3

MCC-26 = experiment: as above; details: MCC and control cell lines, CellTiter-Glo viability, 72 h; series mostly up to 46 µM
In short: as §3

MKL-1 = experiment: as above; details: MCC and control cell lines, CellTiter-Glo viability, 72 h; series mostly up to 46 µM
In short: as §3

UISO = experiment: as above; details: MCC and control cell lines, CellTiter-Glo viability, 72 h; series mostly up to 46 µM
In short: as §3

WaGa = experiment: as above; details: MCC and control cell lines, CellTiter-Glo viability, 72 h; series mostly up to 46 µM
In short: as §3

C33A = experiment: Primary qHTS to identify gynecologic anti-cancer compounds using libraries of approved drugs and bioactive compounds (AID 1345084); details: Gynecologic cancer cell panel viability, ATPlite luminescence, 48 h; series mostly up to 57.5 µM; also: % is scaled to controls: 0 for no effect and ±100 for the full control effect; nearly all actives have a fitted effect of over 55% in size
In short: (§4)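 In this quantitative HTS, cell killing is estimated from loss of ATP-dependent luciferase light. Cells see five compound concentrations over a 48 h exposure.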

MKL-2 = experiment: qHTS assay to identify novel small-molecules to repurpose for Merkel cell carcinoma treatment (AID 1296009); details: MCC and control cell lines, CellTiter-Glo viability, 72 h; series mostly up to 46 µM; also: nearly all actives have a fitted effect of over 60% in size
In short: as §3

CAOV3 = experiment: Primary qHTS to identify gynecologic anti-cancer compounds using libraries of approved drugs and bioactive compounds (AID 1345084); details: Gynecologic cancer cell panel viability, ATPlite luminescence, 48 h; series mostly up to 57.5 µM; also: % is scaled to controls: 0 for no effect and ±100 for the full control effect; nearly all actives have a fitted effect of over 55% in size
In short: as §4

HEK293T = experiment: qHTS assay to identify novel small-molecules to repurpose for Merkel cell carcinoma treatment (AID 1296009); details: MCC and control cell lines, CellTiter-Glo viability, 72 h; at 44.8 µM (top of the series) unless noted; also: nearly all actives have a fitted effect of over 60% in size
In short: as §3

NIH3T3 [4] = experiment: as above; details: MCC and control cell lines, CellTiter-Glo viability, 72 h; at 44.8 µM (top of the series)
In short: as §3

NCCNC(=O)c1ccc(Cl)cn1
inactive: Potency (TAB109) | Potency (TAB113) | Potency (TAB165) | Potency (W2) | outcome (CRL-7250) | max response (HEK293) -1.7% | outcome (HaCat [1]) | max response (KB-3-1) -16.4% | max response (NIH3T3 [2]) 2.21% | outcome (HACAT [3]) | Potency (MCC-13) | Potency (MCC-26) | Potency (MKL-1) | Potency (UISO) | Potency (WaGa) | Potency (C33A)

CC(C)Cn1cnc2c1c(=O)n(C)c(=O)n2C
inactive: Potency (TAB109) | Potency (TAB113) | Potency (TAB165) | Potency (W2) | outcome (CRL-7250) | max response (HEK293) -0.637% | max response (HaCat [1]) -0.147% | max response (KB-3-1) -13.7% | max response (NIH3T3 [2]) 1.58% | Potency (MCC-13) | Potency (MCC-26) | Potency (MKL-1) | Potency (MKL-2) | Potency (UISO) | Potency (WaGa) | Potency (C33A) | Potency (CAOV3)

CCC1NC(=O)c2cc(S(N)(=O)=O)c(Cl)cc2N1 (stereo not drawn)
inactive: max response (CRL-7250) -0.729% | max response (HEK293) -0.132% | max response (HaCat [1]) -3.39% | max response (KB-3-1) -10.4% | max response (NIH3T3 [2]) 3.38% | Potency (MCC-13) | Potency (MCC-26) | Potency (MKL-1) | Potency (MKL-2) | Potency (UISO) | Potency (WaGa) | Potency (C33A) | Potency (CAOV3)

Cc1nc(-c2ccc(Cl)cc2)oc1COC(C)(C)C(=O)O
inactive: Potency (TAB109) | Potency (TAB113) | Potency (TAB165) | Potency (W2) | outcome (CRL-7250) | max response (HEK293) 4.06% | max response (HaCat [1]) 3.89% | max response (KB-3-1) -5.49% | max response (NIH3T3 [2]) 1.1% | Potency (MCC-13) | Potency (MCC-26) | Potency (MKL-1) | Potency (MKL-2) | Potency (UISO) | Potency (WaGa) | Potency (C33A) | Potency (CAOV3)

CCCCNC(=O)NS(=O)(=O)c1ccc(N)cc1
inactive: Potency (TAB109) | Potency (TAB113) | Potency (TAB165) | Potency (W2) | max response (CRL-7250) -16.6% | max response (HEK293) 2.1% | max response (HaCat [1]) 3.3% | max response (KB-3-1) 10% | max response (NIH3T3 [2]) -1.55% | Potency (MCC-13) | Potency (MCC-26) | Potency (MKL-1) | Potency (MKL-2) | Potency (UISO) | Potency (WaGa) | Potency (C33A) | Potency (CAOV3)

CNCCc1ccccn1
inactive: Potency (TAB109) | Potency (TAB113) | Potency (TAB165) | Potency (W2) | outcome (CRL-7250) | max response (HEK293) -1.02% | max response (HaCat [1]) -8.27% | max response (KB-3-1) 5.51% | max response (NIH3T3 [2]) -2.69% | Potency (MCC-13) | Potency (MCC-26) | Potency (MKL-1) | Potency (MKL-2) | Potency (UISO) | Potency (WaGa) | Potency (C33A) | Potency (CAOV3)

COc1ccc(CCN(C)CCCN2CCc3cc(OC)c(OC)cc3CC2=O)cc1OC
inactive: Potency (TAB109) | Potency (TAB113) | Potency (TAB165) | max response (CRL-7250) -0.711% | outcome (HEK293) | max response (HaCat [1]) -7.19% | max response (KB-3-1) -10.8% | max response (NIH3T3 [2]) 3.6% | outcome (HEK293T) | Potency (MCC-13) | Potency (MCC-26) | Potency (MKL-1) | Potency (MKL-2) | Potency (UISO) | Potency (C33A) | Potency (CAOV3)

CC(=C(CCOC(=O)C(C)C)SSC(CCOC(=O)C(C)C)=C(C)N(C=O)Cc1cnc(C)nc1N)N(C=O)Cc1cnc(C)nc1N
inactive: max response (CRL-7250) 0.406% | max response (HEK293) -4.89% | outcome (HaCat [1]) | max response (KB-3-1) 1.98% | outcome (NIH3T3 [2]) | outcome (HACAT [3]) | Potency (MCC-13) | Potency (MCC-26) | Potency (MKL-1) | outcome (NIH3T3 [4]) | Potency (UISO) | Potency (WaGa) | Potency (C33A) | Potency (CAOV3)

CCCCN=C(N)N=C(N)N
inactive: Potency (TAB109) | Potency (TAB113) | Potency (TAB165) | Potency (W2) | max response (CRL-7250) 1.78% | outcome (HEK293) | max response (HaCat [1]) 2.62% | max response (KB-3-1) 1.99% | max response (NIH3T3 [2]) -1.41% | outcome (HEK293T) | Potency (MCC-13) | Potency (MCC-26) | Potency (MKL-1) | Potency (MKL-2) | Potency (UISO) | Potency (C33A)

C=C[C@H]1CN2CC[C@H]1C[C@@H]2[C@@H](O)c1ccnc2ccc(OC)cc12
inactive: max response (CRL-7250) -2.42% | max response (HEK293) -4.02% | max response (HaCat [1]) -4.58% | max response (KB-3-1) -6.93% | max response (NIH3T3 [2]) 1.59% | Potency (MCC-13) | Potency (MCC-26) | Potency (MKL-1) | Potency (MKL-2) | Potency (UISO) | Potency (WaGa) | Potency (C33A) | Potency (CAOV3)

CN(C)CCOC(=O)C(c1ccccc1)C1(O)CCCC1 (stereo not drawn)
inactive: max response (CRL-7250) -17.7% | outcome (HEK293) | outcome (HaCat [1]) | max response (KB-3-1) -12% | max response (NIH3T3 [2]) -1.59% | outcome (HACAT [3]) | outcome (HEK293T) | Potency (MCC-13) | Potency (MCC-26) | Potency (MKL-2) | Potency (UISO) | Potency (C33A)

CC(O)Cn1cnc2c1c(=O)n(C)c(=O)n2C (stereo not drawn)
inactive: max response (CRL-7250) 2.85% | max response (HEK293) 1.15% | max response (HaCat [1]) -17.4% | max response (KB-3-1) 13.1% | max response (NIH3T3 [2]) -9.57% | Potency (MCC-13) | Potency (MCC-26) | Potency (MKL-1) | Potency (MKL-2) | Potency (UISO) | Potency (WaGa) | Potency (C33A) | Potency (CAOV3)

CCCCN1C[C@H](O)[C@@H](O)[C@H](O)[C@H]1CO
inactive: max response (CRL-7250) -12.1% | max response (HEK293) -7.96% | max response (HaCat [1]) -19.6% | max response (KB-3-1) 15.3% | max response (NIH3T3 [2]) -2.42% | Potency (MCC-13) | Potency (MCC-26) | Potency (MKL-1) | Potency (MKL-2) | Potency (UISO) | Potency (WaGa) | Potency (C33A)
